Compounds without any hit were thinned out: in the full panel of roughly 79,000, 15% have a hit. Calls of active or inactive are those of the source. Cut-off read from the data, not from the text of the source: active = growth inhibition above about 70%; inactive = the rest.
assay: NCI Yeast Anticancer Drug Screen. Data for the rad50 strain (AID 155);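 note: 0% = growth of vehicle-only cultures of the same strain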; settings: S. cerevisiae rad50 strain growth inhibition; at 50.0 µM; active compounds read high
Summary of the method: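 Yeast carrying a defined DNA repair defect were exposed to test compounds, and growth was compared with vehicle-treated controls to give percent inhibition.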

SMILES	growth inhibition
CCCCCCCCCCc1ccc(CCCCCCCCCC)cc1	7% (inactive)
CCCCCCC(CC)C(N)=O (stereo not given)	9.1% (inactive)
CCC1CN2CCc3cc(OC)c(OC)cc3C2CC1C#N (stereo not given)	15.4% (inactive)
O=C(N/N=C/c1ccc(Cl)cc1Cl)c1ccccc1	-13.8% (inactive)
N#Cc1ccc(OC(=O)Nc2cccc(Cl)c2Cl)cc1	-3.7% (inactive)
Cn1c(=O)oc2cc(C(=O)CN3CCN(Cc4ccc5c(c4)OCO5)CC3)c(Cl)cc21	29.5% (inactive)
COc1cc2ccc(=O)oc2cc1O	14.6% (inactive)
O=C(N/N=C\c1c[nH]c2ccccc12)N/N=C/c1c[nH]c2ccccc12	-4.05% (inactive)
CCCC(=O)c1ccc(C)cc1	-1.2% (inactive)
O=C(O)C1(c2ccccc2)CC1	8.5% (inactive)
NCC(O)CN	-13.8% (inactive)
CC(=O)OC1CC2(c3ccccc3)C(=O)c3ccccc3N2O1 (stereo not given)	27.2% (inactive)
O=C(Nc1cccc2ccccc12)Oc1cccc2cccnc12	98% (active)
CC(C)(/C=N\O)NO	-14.8% (inactive)
CC(=O)Nc1ccc(C)cc1[N+](=O)[O-]	-29.6% (inactive)
CN(C)C1=CC(=O)NC(c2ccccc2)C1 (stereo not given)	-10.6% (inactive)
COC(=O)C(Cc1ccc2c(c1)CCC2)Cc1ccc2c(c1)CCC2	-46.9% (inactive)
CCC[CH2][Sn]([C]#[C][Sn]([CH2]CCC)([CH2]CCC)[CH2]CCC)([CH2]CCC)[CH2]CCC	99.6% (active)
Cc1cc(/C=C2\SC(=S)NC2=O)cc(C)c1O	1.65% (inactive)
O=C(/C(=C/c1ccccc1)N1CCOCC1)c1cccc2ccccc12	18.9% (inactive)

SMILES	growth inhibition
CC(=O)/C(=C/n1c(=S)[nH]c2ccccc21)C(=O)Nc1ccc([N+](=O)[O-])cc1	-17.5% (inactive)
NNC(=S)N/N=C(/C(=O)Nc1cc(Cl)ccc1Cl)C1C(=O)Nc2ccccc2S1=O (stereo not given)	-21.8% (inactive)
N[N+]1(CCS(N)(=O)=O)CCOCC1	-1.95% (inactive)
Nc1nc(N)nc(-c2ccccc2-c2nc(N)nc(N)n2)n1	-5.65% (inactive)
O=C1C(Cl)C(c2ccccc2O)N1n1cnc2ccccc2c1=O (stereo not given)	-29.4% (inactive)
COC[C@@H](N=CN1CCc2cc(OC)c(OC)cc2C1)C(C)(C)C	-31.2% (inactive)
CC(C)(C)OC(=O)C(C1NC(C(=O)O)C(C)(C)S1)N1C(=O)c2ccccc2C1=O (stereo not given)	-29.8% (inactive)
CCCOc1cc2c(cc1C(C)c1ccc(OC)cc1)OCO2 (stereo not given)	9.8% (inactive)
COc1cc2ccc3c[n+]4ccccc4cc3c2cc1OC	9.25% (inactive)
CC1(C)OC(=O)c2c(cc(N3CCOCC3)oc2=O)O1	3.35% (inactive)
COc1ccc(C(O)(c2ccccc2C)c2ccccc2OC)cc1 (stereo not given)	16.1% (inactive)
NC1=NC(=O)C(CC(=O)Nc2ccc([N+](=O)[O-])cc2[N+](=O)[O-])S1 (stereo not given)	-15.2% (inactive)
CC(=O)OC(C(=O)Nc1ncccn1)c1ccccc1 (stereo not given)	-4.7% (inactive)
CCOC(=O)C(=O)Nc1ccc2cc(OC)ccc2c1C#N	13.8% (inactive)
N#C/C(N)=C(\C#N)NC=NCc1ccccc1	-10.8% (inactive)
C#CCCC#C	-4.4% (inactive)
COc1ccc(C(CN(C)C(C)C)OC(=O)C(c2ccccc2)c2ccccc2)cc1OC (stereo not given)	-14.1% (inactive)
CCCCCCCCCCCCCCCC/C(C(=O)OC)=C(/O)C(=O)OCC	-4.7% (inactive)
COc1cc(C)oc(=O)c1	-6.1% (inactive)
COc1cc2c(c(Cl)c1OC)CCN(C)CC2c1ccccc1 (stereo not given)	-5.25% (inactive)

assay: NCI Yeast Anticancer Drug Screen. Data for the mec2-1 strain (AID 157); settings: S. cerevisiae mec2-1 strain, at 50.0 µM, active compounds read high
Summary of the method: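 Each compound was tested on mec2-1 yeast, a strain altered in DNA damage repair or cell cycle control. Growth inhibition is reported relative to vehicle.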

SMILES	growth inhibition
CCCCCCCCCCc1ccc(CCCCCCCCCC)cc1	7.2% (inactive)
CCCCCCC(CC)C(N)=O (stereo not given)	7.8% (inactive)
CCC1CN2CCc3cc(OC)c(OC)cc3C2CC1C#N (stereo not given)	9.2% (inactive)
O=C(N/N=C/c1ccc(Cl)cc1Cl)c1ccccc1	-1.65% (inactive)
N#Cc1ccc(OC(=O)Nc2cccc(Cl)c2Cl)cc1	-25.4% (inactive)
Cn1c(=O)oc2cc(C(=O)CN3CCN(Cc4ccc5c(c4)OCO5)CC3)c(Cl)cc21	26.4% (inactive)
COc1cc2ccc(=O)oc2cc1O	9.35% (inactive)
O=C(N/N=C\c1c[nH]c2ccccc12)N/N=C/c1c[nH]c2ccccc12	-21.4% (inactive)
CCCC(=O)c1ccc(C)cc1	-18.8% (inactive)
O=C(O)C1(c2ccccc2)CC1	-7% (inactive)
NCC(O)CN	-0.75% (inactive)
CC(=O)OC1CC2(c3ccccc3)C(=O)c3ccccc3N2O1 (stereo not given)	-16.6% (inactive)
O=C(Nc1cccc2ccccc12)Oc1cccc2cccnc12	96.9% (active)
CC(C)(/C=N\O)NO	-20.4% (inactive)
CC(=O)Nc1ccc(C)cc1[N+](=O)[O-]	1.15% (inactive)
CN(C)C1=CC(=O)NC(c2ccccc2)C1 (stereo not given)	-17.4% (inactive)
COC(=O)C(Cc1ccc2c(c1)CCC2)Cc1ccc2c(c1)CCC2	-16.4% (inactive)
CCC[CH2][Sn]([C]#[C][Sn]([CH2]CCC)([CH2]CCC)[CH2]CCC)([CH2]CCC)[CH2]CCC	98.8% (active)
Cc1cc(/C=C2\SC(=S)NC2=O)cc(C)c1O	0.8% (inactive)
O=C(/C(=C/c1ccccc1)N1CCOCC1)c1cccc2ccccc12	-2.15% (inactive)

SMILES	growth inhibition
CC(=O)/C(=C/n1c(=S)[nH]c2ccccc21)C(=O)Nc1ccc([N+](=O)[O-])cc1	-2.75% (inactive)
NNC(=S)N/N=C(/C(=O)Nc1cc(Cl)ccc1Cl)C1C(=O)Nc2ccccc2S1=O (stereo not given)	-32.6% (inactive)
N[N+]1(CCS(N)(=O)=O)CCOCC1	-12.6% (inactive)
Nc1nc(N)nc(-c2ccccc2-c2nc(N)nc(N)n2)n1	-2.85% (inactive)
O=C1C(Cl)C(c2ccccc2O)N1n1cnc2ccccc2c1=O (stereo not given)	8.9% (inactive)
COC[C@@H](N=CN1CCc2cc(OC)c(OC)cc2C1)C(C)(C)C	-18.2% (inactive)
CC(C)(C)OC(=O)C(C1NC(C(=O)O)C(C)(C)S1)N1C(=O)c2ccccc2C1=O (stereo not given)	-43% (inactive)
CCCOc1cc2c(cc1C(C)c1ccc(OC)cc1)OCO2 (stereo not given)	-4.35% (inactive)
COc1cc2ccc3c[n+]4ccccc4cc3c2cc1OC	14.2% (inactive)
CC1(C)OC(=O)c2c(cc(N3CCOCC3)oc2=O)O1	-2.9% (inactive)
COc1ccc(C(O)(c2ccccc2C)c2ccccc2OC)cc1 (stereo not given)	-2.4% (inactive)
NC1=NC(=O)C(CC(=O)Nc2ccc([N+](=O)[O-])cc2[N+](=O)[O-])S1 (stereo not given)	-30.3% (inactive)
CC(=O)OC(C(=O)Nc1ncccn1)c1ccccc1 (stereo not given)	-2.8% (inactive)
CCOC(=O)C(=O)Nc1ccc2cc(OC)ccc2c1C#N	14.2% (inactive)
N#C/C(N)=C(\C#N)NC=NCc1ccccc1	-18.6% (inactive)
C#CCCC#C	-17.3% (inactive)
COc1ccc(C(CN(C)C(C)C)OC(=O)C(c2ccccc2)c2ccccc2)cc1OC (stereo not given)	-6.85% (inactive)
CCCCCCCCCCCCCCCC/C(C(=O)OC)=C(/O)C(=O)OCC	-12.1% (inactive)
COc1cc(C)oc(=O)c1	6.15% (inactive)
COc1cc2c(c(Cl)c1OC)CCN(C)CC2c1ccccc1 (stereo not given)	-15.3% (inactive)
